Growth data for 38 compounds are collected here from PubChem BioAssay (NCI).

Structures are written as SMILES. The panel holds about 83,000 compounds, 20% with a hit somewhere; the sample as a whole holds those more often.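 Step 1: grow cells in 96-well plates. Step 2: add test compound at a single concentration. Step 3: incubate 48 h. Step 4: record percent growth.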 A number with no mark means an inactive call. The source made the active and inactive calls. How the source made its calls: active means growth percent below 10; inactive means the rest.

The assay has as its system HCT-15 colon. As to the kind of experiment: NCI-60 one-dose screen, 48 h (100 = growth as untreated, 0 = no growth, -100 = all killed). Conditions: 10 µM unless noted.
Take `Clc1ccccc1/C=C/c1nn2c(-c3ccncc3)nnc2s1`: the growth is 96.4%. The figure for `COc1ccc(/C=N/Nc2nc(Nc3ccccc3)nc(Nc3ccc(S(N)(=O)=O)cc3)n2)cc1` is 68.2%.

For `CS(=O)c1nccc(-c2c(-c3ccc(F)c(OCc4ccccc4)c3)nc3sccn23)n1` (stereo not drawn), the growth was 74.8%. Consider `COc1ccc(-c2cc(-c3cccc4ccccc34)n3c(n2)nc2ccccc23)cc1`, for which the growth is 42.8%. Turning to `COc1ccc2c(c1)c(-c1nn3c(=O)cc(-c4ccccc4)nc3s1)cn2C`, the growth was 34.7%. Then `CC1(C)CC[C@]2(C(=O)N3CCCNCC3)CC[C@]3(C)C(=CC[C@@H]4[C@@]5(C)CCC(=O)C(C)(C)[C@@H]5CC[C@]43C)[C@H]2C1`, with 103%; and `CCOC(=O)C1=C(C)Nc2nnc(Nc3ccccc3)n2C1c1ccccc1` (stereo not drawn), with 58.1%; and `Cc1nc(-c2cc3ccccc3c(N3CCN(C)CC3)n2)cs1`, with 92.1%.

For `Nc1n[nH]c2cccc(C#Cc3cccc(NC(=O)c4cccc(OC(F)(F)F)c4)c3)c12`, the growth was 41.3%. Then `COc1c([C@@H](CC(C)C)OC(C)=O)ccc2c1C(=O)OCc1cc(C)cc(O)c1O2`, with 17.3%; and `O=C1CSC(=O)N1Cc1cc2ccccc2nc1Cl`, with 101%. The figure for `O=C1Nc2ccc(Cl)cc2/C1=C/c1ccc(OCc2ccc(Br)cc2F)cc1` is 102%; for `COc1cc2oc(-c3cccc(NC(=O)c4cc(NC(=O)[C@H](C)N)ccc4Cl)c3)cc(=O)c2c(OC)c1OC` it is 79.8%; for `COc1cc2oc(-c3cccc(NC(=O)c4cc(NC(=O)[C@H](C)NC(=O)OC(C)(C)C)ccc4C)c3)cc(=O)c2c(OC)c1OC` it is 50.8%. Take `C/C(=C(/C)C1CC1CCN(C(=O)c1ccc([N+](=O)[O-])cc1)S(=O)(=O)c1ccc(C)cc1)C1CCCCC1` (stereo not drawn): the growth was 98.1%.

`CN1CCN(c2nc(-c3cnc4ccccc4n3)cc3ccccc23)CC1`: the growth is 7.27% (active). Consider `CCNC(=O)Oc1ccc(/C(=C(/C)c2ccccc2)c2ccc(OCCN3CCCC3)cc2)cc1`, for which the growth is 46.5%.

For `O=C(CSc1nnc(-c2cccs2)n1-c1ccccc1)Nc1ccc(F)cc1`, the growth is 93.6%.

For `NS(=O)(=O)Oc1ccc2nc(Nc3ccc(F)c(F)c3)ccc2c1`, the growth is 69.6%. The figure for `C#C[C@]1(O)CC[C@H]2[C@@H]3CC=C4c5sc(Nc6cccc(C)n6)nc5CC[C@]4(C)[C@H]3CC[C@@]21C` is 15.6%; for `COc1ccc([C@H]2[C@H](O)C(=O)N2c2cc(OC)c(OC)c(OC)c2)cc1O` it is 1.4% (active).

With `COc1cc(-c2nc(SCc3ccc(C)cc3)[nH]c(=O)c2C#N)ccc1OCc1ccccc1`, the growth was 97.9%.

Turning to `CCOC(=O)Nc1cccc(-n2cnc3cc(-c4ccc(O)cc4)ccc32)c1`, the growth was 9.71% (active).

For `COc1cc(O)c2c(c1)[C@H]1O[C@@H]1C[C@H](O)[C@H](O)C(=O)/C=C\C[C@H](C)OC2=O`, the growth is 28.7%.

As to `CN1CCN(c2ccc(C(=O)/C=C/c3ccc(Cl)c(C(F)(F)F)c3)cc2)CC1`, the growth was 17%. The figure for `Cc1ccccc1NC1CC(=O)N(c2ccc(Cl)cc2Cl)C1=O` (stereo not drawn) is 101%; for `C/C(=C(/c1ccc(O)cc1)c1ccc(OCCN(C)C)cc1)c1ccc(Cl)cc1` it is -26.8% (active); for `C=CCn1c(SCC(=O)Nc2cccc(C(=O)/C=C/c3ccc(Cl)cc3)c2)nc2ccccc2c1=O` it is 81.5%. The figure for `Cc1nn(-c2ccc(Br)cc2)c2nc(CCl)[nH]c(=O)c12` is 103%; for `Cc1cc2nc(C(Cl)Cl)nc(-c3ccco3)n2n1` it is 72%. Then `C=CCn1c(SCC(=O)c2ccc(OC)cc2)nnc1-c1ccc(OC)cc1`, with 98.1%; and `ClC(Cl)c1nc(-c2cccs2)n2nc(-c3ccccc3)cc2n1`, with 0.506% (active); and `COc1cc2c3c(n(CCCNC4CCCCC4)c(=O)c2cc1OC)-c1cc2c(cc1C3=O)OCO2`, with -68.7% (active). On to `C#CCOc1ccc(/C=N/Nc2nc(-c3cc(Cl)ccc3Cl)cs2)cc1`, for which the growth was 81.7%. The figure for `CS(=O)(=O)c1ccc2c(c1)c1c(n2S(=O)(=O)c2ccc(Cl)cc2)CCCC1` is 24%. The figure for `CC(=O)NC(C)(C)C(=O)N1CCC[C@H]1C(=O)NC(C)(C)C(=O)N[C@@H](C)C(=O)NC(C)(C)C(=O)NC(C)(C)C(=O)N[C@@H](CCC(N)=O)C(=O)NC(C)(C)C(=O)N[C@H](C(=O)NC(C)(C)C(=O)NCC(=O)N[C@@H](CC(C)C)C(=O)NC(C)(C)C(=O)N1CCC[C@H]1C(=O)N[C@H](C(=O)NC(C)(C)C(=O)NC(C)(C)C(=O)N[C@@H](CCC(N)=O)C(=O)N[C@@H](CCC(N)=O)C(=O)N[C@H](CO)Cc1ccccc1)C(C)C)C(C)C` is 98.8% [4.25 µM]; for `Cc1cn(-c2cc(NC(=O)c3cncc(C#Cc4cnc5ccc(O[C@@H]6CCOC6)nn45)c3)cc(C(F)(F)F)c2)cn1` it is -31.2% (active). For `O=C(O)CNS(=O)(=O)c1ccc(Oc2ccc(S(=O)(=O)NCC(=O)O)cc2)cc1`, the growth was 102%.
